Experiment in all cases: PBM; 200 nM protein, PBS
Common to all, as to details: dsDNA, one strand shown

The target in assay [1] is CRX (Homo sapiens, UniProt O43186 26-111).
Assay [2] deals with CRX (Homo sapiens, UniProt O43186 26-111, E42D).
The target in assay [3] is VAX1 (Homo sapiens, UniProt Q5SQQ9 86-172).
Assay [4] deals with VAX1 (Homo sapiens, UniProt Q5SQQ9 86-172, T142I).
For assay [5], the target named is VAX1 (Homo sapiens, UniProt Q5SQQ9 86-172, K157R).
The next assay has as its target PITX2 (Homo sapiens, UniProt Q99697 72-157).
Assay [6] has as its target CRX (Homo sapiens, UniProt O43186 26-111, R41L).

Chain of CRX (Homo sapiens, UniProt O43186 26-111, R41L) (O43186 26-111 R41L): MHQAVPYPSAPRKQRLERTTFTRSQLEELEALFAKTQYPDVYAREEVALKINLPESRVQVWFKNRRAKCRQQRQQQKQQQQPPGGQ
Chain of CRX (Homo sapiens, UniProt O43186 26-111) (O43186 26-111): as the sequence (O43186 26-111 R41L) above, with L16R counted along it
Chain of CRX (Homo sapiens, UniProt O43186 26-111, E42D) (O43186 26-111 E42D): as the sequence (O43186 26-111 R41L) above, with L16R, E17D counted along it
Chain of VAX1 (Homo sapiens, UniProt Q5SQQ9 86-172, K157R) (Q5SQQ9 86-172 K157R): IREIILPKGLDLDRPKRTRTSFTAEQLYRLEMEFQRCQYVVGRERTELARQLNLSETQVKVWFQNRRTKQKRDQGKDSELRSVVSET
Chain of VAX1 (Homo sapiens, UniProt Q5SQQ9 86-172) (Q5SQQ9 86-172): as the sequence (Q5SQQ9 86-172 K157R) above, with R72K counted along it
Chain of VAX1 (Homo sapiens, UniProt Q5SQQ9 86-172, T142I) (Q5SQQ9 86-172 T142I): as the sequence (Q5SQQ9 86-172 K157R) above, with T57I, R72K counted along it

With AACTTTAA, the binding signal is 10.5 upbm affinity estimate (log intensity, higher = more binding, comparable within an allelic series) in the assay with CRX [1]; 10.2 upbm affinity estimate (log intensity, higher = more binding, comparable within an allelic series) in the assay with CRX [2]; 9.82 upbm affinity estimate (log intensity, higher = more binding, comparable within an allelic series) with VAX1 [3]; 9.35 upbm affinity estimate (log intensity, higher = more binding, comparable within an allelic series) with VAX1 [4]; 9.35 upbm affinity estimate (log intensity, higher = more binding, comparable within an allelic series) with VAX1 [5].

Take ATAATCCC: the binding signal was 13.5 upbm affinity estimate (log intensity, higher = more binding, comparable within an allelic series) with CRX [1]; 13.7 upbm affinity estimate (log intensity, higher = more binding, comparable within an allelic series) with CRX [2]; 13.2 upbm affinity estimate (log intensity, higher = more binding, comparable within an allelic series) with PITX2; 13.7 upbm affinity estimate (log intensity, higher = more binding, comparable within an allelic series) in the assay with CRX [6].

For GATTAAGC, the binding signal in the assay with CRX [1] is 13.1 upbm affinity estimate (log intensity, higher = more binding, comparable within an allelic series); with CRX [2] it was 13.1 upbm affinity estimate (log intensity, higher = more binding, comparable within an allelic series); with PITX2, 12.7 upbm affinity estimate (log intensity, higher = more binding, comparable within an allelic series); with CRX [6], 12.6 upbm affinity estimate (log intensity, higher = more binding, comparable within an allelic series).

Turning to GGAGATTA, the binding signal was 13.2 upbm affinity estimate (log intensity, higher = more binding, comparable within an allelic series) in the assay with CRX [1]; 13.2 upbm affinity estimate (log intensity, higher = more binding, comparable within an allelic series) in the assay with CRX [2]; 12.9 upbm affinity estimate (log intensity, higher = more binding, comparable within an allelic series) with PITX2; 13.1 upbm affinity estimate (log intensity, higher = more binding, comparable within an allelic series) with CRX [6].

As to GGGATTAC, the binding signal is 13.2 upbm affinity estimate (log intensity, higher = more binding, comparable within an allelic series) with CRX [1]; 13.2 upbm affinity estimate (log intensity, higher = more binding, comparable within an allelic series) with CRX [2]; 13.1 upbm affinity estimate (log intensity, higher = more binding, comparable within an allelic series) in the assay with PITX2; 13.2 upbm affinity estimate (log intensity, higher = more binding, comparable within an allelic series) with CRX [6].

Consider GAAGATTA, for which the binding signal with CRX [1] was 12.8 upbm affinity estimate (log intensity, higher = more binding, comparable within an allelic series); with CRX [2] it was 12.8 upbm affinity estimate (log intensity, higher = more binding, comparable within an allelic series); with PITX2 it was 12.4 upbm affinity estimate (log intensity, higher = more binding, comparable within an allelic series); with CRX [6], 12.5 upbm affinity estimate (log intensity, higher = more binding, comparable within an allelic series).

For the sequence AGATTATC, the binding signal was 13.2 upbm affinity estimate (log intensity, higher = more binding, comparable within an allelic series) with CRX [1]; 13.1 upbm affinity estimate (log intensity, higher = more binding, comparable within an allelic series) in the assay with CRX [2]; 12.5 upbm affinity estimate (log intensity, higher = more binding, comparable within an allelic series) with PITX2; 13.2 upbm affinity estimate (log intensity, higher = more binding, comparable within an allelic series) with CRX [6].

With CTTAATCC, the binding signal with CRX [1] is 13.7 upbm affinity estimate (log intensity, higher = more binding, comparable within an allelic series); in the assay with CRX [2], 13.8 upbm affinity estimate (log intensity, higher = more binding, comparable within an allelic series); with PITX2 it was 13.5 upbm affinity estimate (log intensity, higher = more binding, comparable within an allelic series); with CRX [6], 13.5 upbm affinity estimate (log intensity, higher = more binding, comparable within an allelic series).

As for GGCTTAAC, the binding signal is 12.7 upbm affinity estimate (log intensity, higher = more binding, comparable within an allelic series) with CRX [1]; 12.6 upbm affinity estimate (log intensity, higher = more binding, comparable within an allelic series) with CRX [2]; 12.7 upbm affinity estimate (log intensity, higher = more binding, comparable within an allelic series) in the assay with PITX2; 12.1 upbm affinity estimate (log intensity, higher = more binding, comparable within an allelic series) with CRX [6].

Turning to TAATCCTA, the binding signal is 13.4 upbm affinity estimate (log intensity, higher = more binding, comparable within an allelic series) in the assay with CRX [1]; 13.4 upbm affinity estimate (log intensity, higher = more binding, comparable within an allelic series) with CRX [2]; 13.2 upbm affinity estimate (log intensity, higher = more binding, comparable within an allelic series) with PITX2; 13.3 upbm affinity estimate (log intensity, higher = more binding, comparable within an allelic series) with CRX [6].

Regarding AGTAATCC, the binding signal with CRX [1] is 13.2 upbm affinity estimate (log intensity, higher = more binding, comparable within an allelic series); in the assay with CRX [2], 13.1 upbm affinity estimate (log intensity, higher = more binding, comparable within an allelic series); in the assay with PITX2 it was 13.1 upbm affinity estimate (log intensity, higher = more binding, comparable within an allelic series); with CRX [6], 13 upbm affinity estimate (log intensity, higher = more binding, comparable within an allelic series).

On to GCTAATCC, for which the binding signal in the assay with CRX [1] was 13.4 upbm affinity estimate (log intensity, higher = more binding, comparable within an allelic series); with CRX [2], 13.5 upbm affinity estimate (log intensity, higher = more binding, comparable within an allelic series); in the assay with PITX2, 13.3 upbm affinity estimate (log intensity, higher = more binding, comparable within an allelic series); in the assay with CRX [6], 13.4 upbm affinity estimate (log intensity, higher = more binding, comparable within an allelic series).

Consider CGTAATCC, for which the binding signal in the assay with CRX [1] was 13.2 upbm affinity estimate (log intensity, higher = more binding, comparable within an allelic series); in the assay with CRX [2] it was 13.2 upbm affinity estimate (log intensity, higher = more binding, comparable within an allelic series); with PITX2, 13 upbm affinity estimate (log intensity, higher = more binding, comparable within an allelic series); in the assay with CRX [6] it was 13.2 upbm affinity estimate (log intensity, higher = more binding, comparable within an allelic series).

Consider AGGATTAA, for which the binding signal was 13.6 upbm affinity estimate (log intensity, higher = more binding, comparable within an allelic series) with CRX [1]; 13.7 upbm affinity estimate (log intensity, higher = more binding, comparable within an allelic series) with CRX [2]; 13.3 upbm affinity estimate (log intensity, higher = more binding, comparable within an allelic series) with PITX2; 13.5 upbm affinity estimate (log intensity, higher = more binding, comparable within an allelic series) with CRX [6].

In the case of GACAACCA, the binding signal in the assay with CRX [1] was 8.34 upbm affinity estimate (log intensity, higher = more binding, comparable within an allelic series); in the assay with CRX [2] it was 8.18 upbm affinity estimate (log intensity, higher = more binding, comparable within an allelic series); with PITX2, 7.92 upbm affinity estimate (log intensity, higher = more binding, comparable within an allelic series); with CRX [6], 8.21 upbm affinity estimate (log intensity, higher = more binding, comparable within an allelic series).

For the sequence GGATTAAC, the binding signal with CRX [1] is 13.6 upbm affinity estimate (log intensity, higher = more binding, comparable within an allelic series); with CRX [2], 13.6 upbm affinity estimate (log intensity, higher = more binding, comparable within an allelic series); in the assay with PITX2, 13.3 upbm affinity estimate (log intensity, higher = more binding, comparable within an allelic series); with CRX [6] it was 13.5 upbm affinity estimate (log intensity, higher = more binding, comparable within an allelic series).

Turning to ATAGATTA, the binding signal is 12.7 upbm affinity estimate (log intensity, higher = more binding, comparable within an allelic series) with CRX [1]; 12.5 upbm affinity estimate (log intensity, higher = more binding, comparable within an allelic series) with CRX [2]; 12.3 upbm affinity estimate (log intensity, higher = more binding, comparable within an allelic series) in the assay with PITX2; 12.3 upbm affinity estimate (log intensity, higher = more binding, comparable within an allelic series) with CRX [6].

For the sequence ACGGATTA, the binding signal in the assay with CRX [1] was 13.5 upbm affinity estimate (log intensity, higher = more binding, comparable within an allelic series); in the assay with CRX [2], 13.5 upbm affinity estimate (log intensity, higher = more binding, comparable within an allelic series); in the assay with PITX2 it was 13.1 upbm affinity estimate (log intensity, higher = more binding, comparable within an allelic series); with CRX [6], 13.5 upbm affinity estimate (log intensity, higher = more binding, comparable within an allelic series).

For the origin of these results see publication PMC11006913.
